Measured values: PubChem BioAssay AID493029 (Johns Hopkins Ion Channel Center, 2011)
Screen size: about 1,000 compounds; about 140 (14%) were called active. This is one part of a sample in which actives are shown more often than they occur. The rule behind the calls is not given here.

Experiment: non-target flux effects, untransfected CHO, cell-based, thallium flux, counter-screen for KCNQ2 inhibitor project (AID 493029);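 for activity change: 0% = vehicle negative controls with stimulus buffer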
Settings: parental CHO cells, at 10 µM; active compounds read low
With `CN(C)CC1Oc2ccccc2OC1(O)c1ccccc1` (configuration not stated) the activity change was -23% (active). With `O=C(NC(c1ccc(Cl)cc1)P(=O)(Oc1ccccc1)Oc1ccccc1)OCc1ccccc1` (configuration not stated) the activity change was “inactive”.
